# Assay results: publication PMC5540273 (PLoS ONE, 2017)
# Assays:
# Conditions in all cases: concentration: 1 μM, replicates: in singlicate; n = 1
# INSRR = test system: INSRR
# INSR = test system: INSR
# IRAK1 = test system: IRAK1
# IRAK3 = test system: IRAK3
# IRAK4 = test system: IRAK4
# ITK = test system: ITK
# [1] = test system: JAK1(JH1domain-catalytic)
# [2] = test system: JAK1(JH2domain-pseudokinase)
# [3] = test system: JAK2(JH1domain-catalytic)
# [4] = test system: JAK3(JH1domain-catalytic)
# JNK1 = test system: T1, JNK1
# T1 construct: gene MAPK8
# JNK2 = test system: T2, JNK2
# T2 construct: gene MAPK9
# JNK3 = test system: T3, JNK3
# T3 construct: gene MAPK10
# KIT-autoinhibited = test system: KIT-autoinhibited
# KIT = test system: KIT
# LATS1 = test system: LATS1
# LATS2 = test system: LATS2
# LCK = test system: LCK
# LIMK1 = test system: LIMK1
# LIMK2 = test system: LIMK2
# 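Further: KINOMEscan kinase panel screen.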
SMILES,%Inh (INSRR),%Inh (INSR),%Inh (IRAK1),%Inh (IRAK3),%Inh (IRAK4),%Inh (ITK),%Inh [1],%Inh [2],%Inh [3],%Inh [4],%Inh (JNK1),%Inh (JNK2),%Inh (JNK3),%Inh (KIT-autoinhibited),%Inh (KIT),%Inh (LATS1),%Inh (LATS2),%Inh (LCK),%Inh (LIMK1),%Inh (LIMK2)
Nc1n[nH]c2nnc(-c3ccccc3)cc12 [SB-517389],0%,0%,22%,0%,25%,13%,13%,8%,42%,0%,27%,5%,0%,0%,1%,0%,0%,0%,19%,3%
COc1ccc(Nc2nccc(N3CCC(NC(=O)c4cccc(NC(C)=O)c4)C3)n2)cc1 (stereo not drawn) [GSK1379732],0%,0%,24%,0%,0%,0%,15%,0%,22%,0%,16%,23%,26%,0%,7%,0%,9%,9%,0%,0%
Cn1cc(-c2ccc3c(c2)CCN3C(=O)Cc2cccc(C(F)(F)F)c2)c2c(N)ncnc21 [GSK2606414],3%,1%,0%,15%,10%,12%,7%,0%,34%,0%,1%,0%,0%,0%,87%,0%,0%,20%,0%,9%
Fc1cccc(COc2ccc(Nc3ncnc4nn5ccccc5c34)cc2Cl)c1 [GW689066],0%,8%,8%,0%,0%,3%,2%,0%,0%,0%,11%,10%,0%,0%,0%,0%,0%,5%,0%,0%
O=C(Nc1ccccc1)Nc1ccc(Oc2ccc3nccn3n2)cc1,1%,0%,0%,0%,0%,20%,28%,2%,8%,0%,0%,0%,0%,28%,95.8%,0%,0%,21%,10%,14%
Cc1ccc(NC(=O)c2cccc(C#N)c2)cc1-c1ccc(C(=O)Nc2ccncc2)cc1 [GSK1398463],2%,6%,24%,9%,21%,16%,3%,6%,39%,0%,25%,16%,17%,13%,100%,19%,0%,83%,28%,14%
Nc1nccc2scc(-c3ccc4c(c3)CCN4C(=O)Cc3cc(F)ccc3F)c12 [GSK2587663],0%,0%,17%,10%,7%,18%,14%,0%,0%,0%,22%,26%,8%,0%,64%,0%,8%,22%,4%,13%
CNc1nccc(-c2c(-c3ccc(F)cc3)ncn2CCCN2CCOCC2)n1 [SB-222516],0%,0%,6%,10%,9%,4%,0%,0%,8%,0%,12%,0%,0%,4%,2%,0%,0%,1%,11%,95.2%
COC(=O)c1cccc(NC(=O)NCCNc2ccnc(Nc3ccc(F)cc3)n2)c1 [GSK1379883],0%,0%,13%,0%,4%,11%,30%,0%,1%,0%,18%,25%,7%,0%,23%,0%,0%,5%,0%,19%
